# Of roughly 8,800 targets only a part is listed; those with a hit were picked by preference. About 0.5% of all pairs of compound and target were hits. Values without a mark were called inactive.
# Experiments:
# Assay in all cases: log2 fold change, soluble protein after heating vs DMSO (PISA); higher = thermal stabilisation; K562 lysate, 10 uM; active = over 0.2 and 3.5 SD of the protein, either way, in both replicates (recomputed)
# [1] = compound: CCCS(=O)(=O)Nc1ccc(F)c(C(=O)c2c[nH]c3ncc(-c4ccc(Cl)cc4)cc23)c1F [vemurafenib]
# Procedure, shortened: (§1)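 Log-two fold change in thermal stability relative to solvent controls is reported from duplicates. For each sample, crude K562 extract from dounce-homogenised pellets in PBS pH 7.4 with 1 mM MgCl2, at 1 mg/mL protein, was treated with 10 μM compound for 30 min. Aliquots heated for 3 min across 48°C-58°C were pooled, brought to 0.5% NP-40 at 4°C and cleared at 21,000xg for 90 min. The supernatant was quantified by TMTpro 16plex LC-MS/MS with channel sums equalised.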
# [2] = compound: CCCS(=O)(=O)Nc1ccc(F)c(C(=O)c2c[nH]c3ncc(Cl)cc23)c1F
# Procedure, shortened: as §1
# [3] = compound: CCN(CCCOc1ccc2c(Nc3cc(CC(=O)Nc4cccc(F)c4)[nH]n3)ncnc2c1)CCOP(=O)(O)O [barasertib]
# Procedure, shortened: as §1
# [4] = compound: CC[C@@H]1C(=O)N(C)c2cnc(Nc3ccc(C(=O)NC4CCN(C)CC4)cc3OC)nc2N1C1CCCC1
# Procedure, shortened: as §1
# [5] = compound: CC[C@@H]1C(=O)N(C)c2cnc(Nc3ccc(C(=O)N[C@H]4CC[C@H](N5CCN(CC6CC6)CC5)CC4)cc3OC)nc2N1C(C)C [volasertib]
# Procedure, shortened: as §1
# [6] = compound: CCn1c(C(=O)N(C2CC2)C2CC2)cc2c3c(ncn3C)c(Nc3cc(C)n(C)n3)nc21
# Procedure, shortened: as §1
# [7] = compound: CCn1cc(-c2ccnc3[nH]c(-c4cccc(CN(C)C)c4)cc23)c(-c2ccc(NC(=O)N(C)C)cc2)n1
# Procedure, shortened: as §1
# [8] = compound: CN1CCC(CNc2ccc3ncc(-c4cccc(OC(F)(F)F)c4)n3n2)CC1
# Procedure, shortened: as §1
# [9] = compound: CN1CCN(CCOc2cc(OC3CCOCC3)c3c(Nc4c(Cl)ccc5c4OCO5)ncnc3c2)CC1 [saracatinib]
# Procedure, shortened: as §1
# [10] = compound: CN1CCN(c2nc(C3=C(c4c[nH]c5ccccc45)C(=O)NC3=O)c3ccccc3n2)CC1 [sotrastaurin]
# Procedure, shortened: as §1
# [11] = compound: CN1CC[C@H](c2c(O)cc(O)c3c(=O)cc(-c4ccccc4Cl)oc23)[C@H](O)C1 [alvocidib]
# Procedure, shortened: as §1
# [12] = compound: CN1CCc2c(c3ccccc3n2Cc2ccc(C(=O)NO)cc2)C1 [Tubastatin A]
# Procedure, shortened: as §1
# [13] = compound: CNC(=O)C1=CC=CC=C1NC2=NC(=NC=C2Cl)NC3=C(C=C(C=C3)N4CCOCC4)OC
# Procedure, shortened: as §1
# [14] = compound: CNC(=O)c1ccc(Nc2ncc(C(F)(F)F)c(NCc3nccnc3N(C)S(C)(=O)=O)n2)cc1 [defactinib]
# Procedure, shortened: as §1
# [15] = compound: CNc1nc(-c2ccc3c(N)n[nH]c3c2)cc(N2C[C@@H](C(=O)NC3CCCCC3)CC[C@H]2C)n1
# Procedure, shortened: as §1
# [16] = compound: COC(=O)N[C@@H](C)CNc1nccc(-c2cn(C(C)C)nc2-c2cc(Cl)cc(NS(C)(=O)=O)c2F)n1 [encorafenib]
# Procedure, shortened: as §1
# [17] = compound: COC(=O)[C@H](CCSC)NC(=O)C1=C(C=C(C=C1)NC[C@H](CS)N)C2=CC=CC=C2
# Procedure, shortened: as §1
# [18] = compound: COc1cc(Nc2ncc3c(n2)-c2ccc(Cl)cc2C(c2c(F)cccc2OC)=NC3)ccc1C(=O)O [alisertib]
# Procedure, shortened: as §1
# [19] = compound: COc1cc2nc(-c3cc(F)ccc3O)nc(N[C@@H]3CNC[C@H]3C(C)(C)O)c2cc1OC
# Procedure, shortened: as §1
# [20] = compound: COc1cc2ncnc(Nc3ccc(F)c(Cl)c3)c2cc1OCCCN1CCOCC1 [gefitinib]
# Procedure, shortened: as §1
# Sequence of UniProt Q96HR9 (Q96HR9 whole entry, looked up): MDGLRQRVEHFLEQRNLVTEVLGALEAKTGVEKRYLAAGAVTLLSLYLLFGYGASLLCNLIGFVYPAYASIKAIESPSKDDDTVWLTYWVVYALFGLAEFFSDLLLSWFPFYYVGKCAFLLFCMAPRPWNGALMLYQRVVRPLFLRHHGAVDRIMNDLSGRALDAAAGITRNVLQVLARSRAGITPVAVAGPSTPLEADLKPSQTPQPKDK
# Sequence of UniProt Q13546 (Q13546 whole entry, looked up): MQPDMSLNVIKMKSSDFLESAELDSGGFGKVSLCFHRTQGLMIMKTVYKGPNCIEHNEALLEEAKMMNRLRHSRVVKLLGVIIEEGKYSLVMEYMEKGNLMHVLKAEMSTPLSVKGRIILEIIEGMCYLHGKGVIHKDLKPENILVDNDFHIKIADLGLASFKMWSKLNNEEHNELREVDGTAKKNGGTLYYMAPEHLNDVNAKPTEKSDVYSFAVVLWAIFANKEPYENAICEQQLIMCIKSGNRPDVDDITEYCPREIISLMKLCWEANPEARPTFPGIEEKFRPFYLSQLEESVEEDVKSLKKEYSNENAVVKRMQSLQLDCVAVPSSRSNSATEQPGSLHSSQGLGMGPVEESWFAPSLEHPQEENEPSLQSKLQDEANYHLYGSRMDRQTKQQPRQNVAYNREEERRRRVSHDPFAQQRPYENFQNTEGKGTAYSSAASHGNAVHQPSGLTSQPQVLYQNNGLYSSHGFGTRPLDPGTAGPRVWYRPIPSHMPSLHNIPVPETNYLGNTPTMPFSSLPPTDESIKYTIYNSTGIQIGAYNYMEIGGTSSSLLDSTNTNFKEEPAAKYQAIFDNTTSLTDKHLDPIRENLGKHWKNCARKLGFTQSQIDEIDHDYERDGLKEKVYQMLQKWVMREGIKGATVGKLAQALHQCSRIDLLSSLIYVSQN
# Sequence of UniProt Q99442 (Q99442 whole entry, looked up): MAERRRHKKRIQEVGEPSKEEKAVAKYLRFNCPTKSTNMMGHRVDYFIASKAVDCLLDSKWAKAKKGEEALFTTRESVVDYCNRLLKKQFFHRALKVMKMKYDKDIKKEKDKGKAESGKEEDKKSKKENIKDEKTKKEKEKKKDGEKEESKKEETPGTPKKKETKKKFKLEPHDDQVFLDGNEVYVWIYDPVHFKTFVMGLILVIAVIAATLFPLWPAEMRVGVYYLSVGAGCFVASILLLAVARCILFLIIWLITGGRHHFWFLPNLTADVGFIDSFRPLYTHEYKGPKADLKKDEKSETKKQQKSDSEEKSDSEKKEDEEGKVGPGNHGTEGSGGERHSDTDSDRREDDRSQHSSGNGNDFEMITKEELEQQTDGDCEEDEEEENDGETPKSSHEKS
# Sequence of UniProt Q9H7N4 (Q9H7N4 whole entry, looked up): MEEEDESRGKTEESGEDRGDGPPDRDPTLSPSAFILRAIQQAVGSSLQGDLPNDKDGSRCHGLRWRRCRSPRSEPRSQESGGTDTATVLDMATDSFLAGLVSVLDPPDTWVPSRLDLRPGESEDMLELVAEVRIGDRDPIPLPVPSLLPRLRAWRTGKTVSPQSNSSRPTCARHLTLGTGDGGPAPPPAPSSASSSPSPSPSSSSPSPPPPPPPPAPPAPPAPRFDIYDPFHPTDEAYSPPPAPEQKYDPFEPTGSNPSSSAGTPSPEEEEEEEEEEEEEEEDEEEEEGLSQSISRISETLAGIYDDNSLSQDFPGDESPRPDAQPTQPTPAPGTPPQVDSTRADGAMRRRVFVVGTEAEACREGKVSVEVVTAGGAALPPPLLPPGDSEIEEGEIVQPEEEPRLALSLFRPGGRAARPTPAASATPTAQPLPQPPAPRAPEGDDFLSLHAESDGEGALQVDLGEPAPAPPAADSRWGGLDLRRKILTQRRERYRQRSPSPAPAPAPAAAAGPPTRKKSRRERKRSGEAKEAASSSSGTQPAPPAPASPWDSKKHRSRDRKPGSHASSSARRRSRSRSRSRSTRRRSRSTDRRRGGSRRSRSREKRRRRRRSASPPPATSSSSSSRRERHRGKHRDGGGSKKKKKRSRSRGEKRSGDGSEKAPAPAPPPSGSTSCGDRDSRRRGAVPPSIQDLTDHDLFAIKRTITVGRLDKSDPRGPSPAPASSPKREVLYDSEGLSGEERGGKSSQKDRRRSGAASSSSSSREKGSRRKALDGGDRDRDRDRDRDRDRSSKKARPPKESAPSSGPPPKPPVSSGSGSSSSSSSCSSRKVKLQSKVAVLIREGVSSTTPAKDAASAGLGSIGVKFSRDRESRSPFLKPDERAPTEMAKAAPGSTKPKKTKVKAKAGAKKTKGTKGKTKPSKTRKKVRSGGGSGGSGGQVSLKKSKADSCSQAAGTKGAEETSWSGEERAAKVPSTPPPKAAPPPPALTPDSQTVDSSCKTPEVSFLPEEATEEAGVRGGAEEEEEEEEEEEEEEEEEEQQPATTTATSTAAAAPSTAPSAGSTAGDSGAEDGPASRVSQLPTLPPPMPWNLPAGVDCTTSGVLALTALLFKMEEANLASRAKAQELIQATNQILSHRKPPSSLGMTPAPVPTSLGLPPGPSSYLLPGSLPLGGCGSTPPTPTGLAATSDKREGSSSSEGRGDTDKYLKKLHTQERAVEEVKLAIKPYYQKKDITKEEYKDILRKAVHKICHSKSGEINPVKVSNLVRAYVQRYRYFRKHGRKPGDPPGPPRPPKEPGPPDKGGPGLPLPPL
# Sequence of UniProt Q8IZV5 (Q8IZV5 whole entry, looked up): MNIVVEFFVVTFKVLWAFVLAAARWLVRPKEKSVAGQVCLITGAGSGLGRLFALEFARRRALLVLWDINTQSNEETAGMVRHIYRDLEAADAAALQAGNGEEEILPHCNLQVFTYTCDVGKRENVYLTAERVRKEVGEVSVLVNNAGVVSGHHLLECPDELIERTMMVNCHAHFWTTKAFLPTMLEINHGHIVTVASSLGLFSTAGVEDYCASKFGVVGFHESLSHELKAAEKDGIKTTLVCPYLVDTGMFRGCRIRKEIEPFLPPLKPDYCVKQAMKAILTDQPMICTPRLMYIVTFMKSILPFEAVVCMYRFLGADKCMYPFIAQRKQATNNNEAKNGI
# Sequence of UniProt P51159 (P51159 whole entry, looked up): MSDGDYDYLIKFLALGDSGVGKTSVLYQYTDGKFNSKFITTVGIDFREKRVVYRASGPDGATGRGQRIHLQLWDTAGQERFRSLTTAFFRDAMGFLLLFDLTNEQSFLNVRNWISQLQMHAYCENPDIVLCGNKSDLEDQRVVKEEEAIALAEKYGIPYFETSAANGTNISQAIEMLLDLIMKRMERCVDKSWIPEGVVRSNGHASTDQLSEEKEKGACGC
# Sequence of UniProt P54136 (P54136 whole entry, looked up): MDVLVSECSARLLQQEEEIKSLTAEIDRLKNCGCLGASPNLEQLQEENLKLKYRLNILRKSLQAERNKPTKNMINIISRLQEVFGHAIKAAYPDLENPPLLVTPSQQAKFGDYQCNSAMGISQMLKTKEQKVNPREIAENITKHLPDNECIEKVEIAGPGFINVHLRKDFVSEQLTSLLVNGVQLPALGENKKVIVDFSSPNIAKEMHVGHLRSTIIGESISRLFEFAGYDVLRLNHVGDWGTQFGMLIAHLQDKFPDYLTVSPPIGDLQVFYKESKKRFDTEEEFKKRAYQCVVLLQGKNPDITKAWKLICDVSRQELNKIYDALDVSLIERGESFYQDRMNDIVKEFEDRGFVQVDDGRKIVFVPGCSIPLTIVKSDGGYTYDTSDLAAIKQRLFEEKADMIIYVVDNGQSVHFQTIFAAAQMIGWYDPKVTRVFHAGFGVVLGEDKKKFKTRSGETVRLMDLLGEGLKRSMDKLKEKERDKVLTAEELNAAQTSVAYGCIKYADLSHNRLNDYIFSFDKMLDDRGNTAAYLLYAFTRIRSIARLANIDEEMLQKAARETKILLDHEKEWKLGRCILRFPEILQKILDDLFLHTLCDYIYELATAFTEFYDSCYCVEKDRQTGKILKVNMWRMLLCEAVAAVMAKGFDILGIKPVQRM
# Sequence of UniProt P35241 (P35241 whole entry, looked up): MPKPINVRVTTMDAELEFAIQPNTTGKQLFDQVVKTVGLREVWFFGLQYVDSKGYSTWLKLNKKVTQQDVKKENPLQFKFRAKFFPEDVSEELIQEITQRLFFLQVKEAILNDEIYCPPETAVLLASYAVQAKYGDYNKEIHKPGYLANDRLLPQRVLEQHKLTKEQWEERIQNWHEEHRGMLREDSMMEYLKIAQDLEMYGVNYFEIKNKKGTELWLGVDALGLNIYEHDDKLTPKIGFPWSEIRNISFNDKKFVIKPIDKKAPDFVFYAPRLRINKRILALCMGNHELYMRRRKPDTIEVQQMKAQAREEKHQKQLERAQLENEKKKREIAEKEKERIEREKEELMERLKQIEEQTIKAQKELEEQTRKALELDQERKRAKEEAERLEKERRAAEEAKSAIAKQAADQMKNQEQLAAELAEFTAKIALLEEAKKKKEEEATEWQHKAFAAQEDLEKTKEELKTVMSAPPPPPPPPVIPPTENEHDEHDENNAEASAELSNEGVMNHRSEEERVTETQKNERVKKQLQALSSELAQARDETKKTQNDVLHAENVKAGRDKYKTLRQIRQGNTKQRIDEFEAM
# Sequence of UniProt Q9BWF3 (Q9BWF3 whole entry, looked up): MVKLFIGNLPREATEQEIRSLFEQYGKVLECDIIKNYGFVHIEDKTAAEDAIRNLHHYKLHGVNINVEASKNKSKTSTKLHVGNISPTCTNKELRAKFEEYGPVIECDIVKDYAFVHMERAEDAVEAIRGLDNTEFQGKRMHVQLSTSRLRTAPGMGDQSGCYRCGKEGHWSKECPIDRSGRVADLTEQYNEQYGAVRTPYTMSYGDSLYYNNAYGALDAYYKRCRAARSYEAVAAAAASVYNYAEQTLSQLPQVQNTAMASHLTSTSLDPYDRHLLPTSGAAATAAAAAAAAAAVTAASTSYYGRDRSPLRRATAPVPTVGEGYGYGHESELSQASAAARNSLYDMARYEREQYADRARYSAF
Target,log2 fold change [1],log2 fold change [2],log2 fold change [3],log2 fold change [4],log2 fold change [5],log2 fold change [6],log2 fold change [7],log2 fold change [8],log2 fold change [9],log2 fold change [10],log2 fold change [11],log2 fold change [12],log2 fold change [13],log2 fold change [14],log2 fold change [15],log2 fold change [16],log2 fold change [17],log2 fold change [18],log2 fold change [19],log2 fold change [20]
RRM1 (UniProt P23921),0.023,0.018,0.011,-0.065,-0.063,0.003,-0.045,-0.031,-0.02,-0.016,-0.004,-0.098,-0.007,0.022,-0.03,0.005,0.098,0.007,0.007,-0.006
RAB27A (UniProt P51159),-0.037,-0.024,0.012,-0.056,-0.082,0.034,0.679 (active),-0.048,0.021,0.001,0.087,-0.083,0.047,-0.001,-0.131,0.027,0.016,-0.004,0.041,0.068
RIPK1 (UniProt Q13546),-0.053,0.027,0.01,-0.026,-0.066,0.027,-0.019,-0.013,0.016,-0.045,0.001,-0.108,0.044,0.065,0.035,-0.017,0.025,-0.025,-0.016,0.042
RNASEL (UniProt Q05823),-0.004,0.053,0.077,-0.017,-0.103,0.012,-0.006,-0.025,-0.011,0.024,0.054,-0.094,-0.034,-0.02,0.012,0.029,0.144,-0.074,-0.035,0.061
RDX (UniProt P35241),0,-0.008,0.003,0.016,0.017,-0.018,0.712 (active),-0.109,-0.018,-0.013,0.116,0.042,-0.002,-0.009,0.034,-0.047,-0.033,-0.018,0,0.013
RFC5 (UniProt P40937),0.034,-0.003,-0.017,-0.039,-0.079,0.022,0.137,0.005,0.008,0.043,0.004,-0.203,0.003,0.008,-0.004,0.051,0.148,-0.006,-0.003,0
SCML2 (UniProt Q9UQR0),0.033,-0.006,-0.028,-0.007,-0.018,0.02,0.033,0.032,0.064,-0.067,0.006,-0.204,0.031,-0.03,-0.035,0.01,0.18,0.025,-0.016,-0.053
RBM4 (UniProt Q9BWF3),-0.013,-0.042,0.023,-0.053,-0.032,0.045,0.344 (active),-0.044,-0.013,-0.015,0.16,-0.168,0.013,-0.011,-0.088,0.089,-0.066,0.037,0.006,-0.004
RANBP2 (UniProt P49792),-0.031,0.015,0.043,-0.022,-0.048,0.026,-0.019,-0.031,0.018,0.015,-0.001,-0.169,0.011,0.004,-0.041,0.038,0.042,-0.01,0,-0.013
SCAF1 (UniProt Q9H7N4),0.027,0.093,0.079,0.089,-0.114,0.05,-0.041,0.008,0.009,-0.029,0.054,0.034,-0.051,0.046,0.051,-0.028,-0.066,0.128,-0.02,0.129
SERPINI1 (UniProt Q99574),0.027,0.008,-0.006,0.024,-0.001,0.03,0.001,0.069,0,0.016,-0.031,0.015,-0.001,0.019,-0.042,0.02,-0.074,-0.064,0.013,0.048
RDH10 (UniProt Q8IZV5),0.054,0.032,0.027,-0.011,0.035,-0.072,-0.067,0.062,-0.035,-0.006,-0.013,0.015,0.069,0.009,-0.013,-0.001,0.346 (active),0.037,0.007,-0.004
REEP6 (UniProt Q96HR9),0.072,0.021,0.093,-0.022,0.077,0,-0.358 (active),0.072,0.094,0.017,-0.089,0.045,0.02,0.056,-0.013,0.076,-0.025,0.032,-0.036,-0.175
SEC62 (UniProt Q99442),-0.024,0.039,0.027,0.017,0.011,0,0.373 (active),-0.12,-0.011,-0.04,0.046,0.07,0.019,0.02,0.045,-0.012,-0.084,-0.003,-0.028,0.004
RARS (UniProt P54136),-0.004,-0.003,0.046,-0.093,-0.078,0.067,0.013,-0.039,0.027,0.045,0.032,-0.1,-0.006,0.024,-0.035,-0.001,0.128,0.026,-0.009,-0.023
RAE1 (UniProt P78406),-0.017,-0.021,-0.051,0.04,-0.081,0.018,-0.355 (active),0.131,0.039,0.044,-0.038,-0.072,0.039,-0.004,-0.044,0.038,0.345 (active),-0.015,-0.002,0.033
